Measurements from ChEMBL document CHEMBL4513216, “Probing the Open Global Health Chemical Diversity Library for Multistage-Active Starting Points for Next-Generation Antimalarials” (ACS Infect Dis, 2020).
The campaign covered roughly 69,000 compounds. About 8,600 (12%) showed an effect of 50% or more. Only a selection was taken, and strong results are over-represented in it overall.

Tested on: Plasmodium berghei
Assay: Screen against P. berghei liver stage (PbLuc), transformed with Luciferase, at 10uM
Type: functional, HepG2
Conditions: tested at 10 uM

SMILES | INHIBITION
c1nc(CNC2CCOCC2)c2n1CCCN(CC1CC1)C2 | 45.1%
CC(C)(C)SCC(=O)NC(C)(C(N)=O)c1cccc(Cl)c1 (centres undefined) | -19.5%
CCn1c(C)cc(C(=O)N2C[C@@H](C(=O)O)[C@H](c3ccccc3C)C2)c1C | 0.33%
COc1nn(C)c2c1CCCN(C(=O)c1ccc[nH]1)C2 | -15.7%
CCn1c(CC2CCNCC2)nn(Cc2ccc(C(=O)NC)o2)c1=O | 44.8%
Cc1ccc(NC(=O)CNC(C)Cc2ccsc2)cc1F (centres undefined) | 52.2%
CS(=O)(=O)Cc1ccc(C(=O)Nc2ccc3c(c2)C(=O)NC3)cc1 | 37.9%
O=C(c1ccccn1)N1CC[C@@H](N2CCOCC2)[C@@H]1Cc1ccccc1 | 39.2%
O=C(O)c1cc2c(nc1O)CC(c1cccc(Cl)c1)CC2=O (centres undefined) | -23.7%
COc1ncccc1CNc1snc(Cl)c1C#N | 54.3%
Fc1cccc(CN2CCN(Cc3cscn3)CC2)c1 | 36.7%
Cn1cc(N2CC3(CCN(C(=O)c4cccn4C)CC3)OCC2=O)cn1 | 73%
O=S(=O)(CCCN1CCCC1Cn1cccn1)c1ccccc1 (centres undefined) | 24%
Cc1[nH]ncc1C(C)NCc1ccc(F)cc1 (centres undefined) | 63.7%
c1ncn(CC2CCCN(CC3CCCCC3)C2)n1 (centres undefined) | -1.75%
Cc1noc(C)c1CNCC1COCc2c(-c3ccoc3)nnn2C1 (centres undefined) | -16.9%
CCN(c1ccsc1C(=O)N1CCCCC1)S(=O)(=O)c1ccccc1 | -10.8%
CC(Cn1ccnc1)NCc1csc2c1CCCC2 (centres undefined) | 31.4%
CC(=O)N[C@@H]1CN(C(=O)CC2CC2)C[C@H]1O | 49.9%
Cc1cc(CNc2cc(Cl)ccc2OCCS(C)(=O)=O)no1 | 48.1%
O=C(CC1CC1)N1CCN(Cc2ccncc2)c2ncccc2C1 | -45.8%
Cc1cccc(OCCN2CCCC(c3cc(C(N)=O)[nH]n3)C2)c1 (centres undefined) | -46.4%
O=C(Nc1cc(-c2ccccc2)on1)N1CC[C@H](O)C1 | -51.7%
O=C(NCc1ccccn1)[C@]12COC[C@H]1CN(Cc1cccnc1)C2 | -17.2%
CCN(C(=O)c1cccc2c1OCO2)c1ccccc1 | 55.9%

SMILES | INHIBITION
CC(C)c1nc(C2CCCN2CC(=O)Nc2nncs2)no1 (centres undefined) | 10.2%
CCOC(=O)c1sc(NC(=O)c2cc(=O)c(OC)c[nH]2)nc1C | 8.12%
Cc1cc(C)n(CC(=O)Nc2cc(-c3ccncc3)[nH]n2)n1 | 5.94%
Cn1ccc(-c2cc(C(=O)N3CCCCC3)c3ccccn23)n1 | 49.4%
CC1(C)[C@@H]2CC=C(CN3CCCn4nc(CNS(C)(=O)=O)cc4C3)[C@H]1C2 | 25.7%
Cc1noc(C2CCC3(CCN(C(=O)c4cnccn4)CC3)O2)n1 (centres undefined) | -4.32%
Cc1ccc(C2CCCCCN2Cc2cn(C)nc2C)s1 (centres undefined) | 27.6%
CCOC(=O)CNC(=O)N1CCOC(Cc2ccc(OC)cc2)C1 (centres undefined) | -17.4%
Cc1csc(CCNC(=O)N2CCC(n3cccc3)CC2)n1 | -6.04%
O=C(CC1CC2(CCNCC2)c2ccccc21)NCC1CC1 (centres undefined) | 57.5%
O=C(c1ccoc1)N1CCN(Cc2ccccc2F)CC1 | 18.3%
Cn1ncc2c(N[C@@H]3C[C@H]4CC[C@@H]3C4)nc(-c3ccncc3)nc21 | 35.1%
O=c1[nH]ncc(NCCOc2cccc(Br)c2)c1Cl | 15.6%
Cc1nc(N2CCC(CN3CCCC3)CC2)c2cnn(C)c2n1 | 57.2%
COCCCNC(=O)CCn1ncc2c(Cl)cccc21 | 20.9%
Cc1ccc(CSc2nc(N)cc(NCCC(=O)N3CCCC3)n2)cc1 | 36.6%
CCN(Cc1ccc2c(c1)OCCO2)C(=O)c1ccc(C)[nH]c1=O | -4.43%
COCC(=O)N1CCCC1(C)c1nc(C)cc(O)n1 (centres undefined) | -33.4%
Fc1cccc(N2C[C@H]3CCN(c4cccnc4)C[C@H]3C2)c1 | 50.5%
CC(=O)N1CCC(Nc2ccc(Br)cc2C#N)C1 (centres undefined) | 7.39%
Cc1ccsc1CN(CCN(C)C)C(=O)c1cc2ccccc2[nH]1 | 71%
CCc1cnc(N2CC[C@@H]3CN(CCC(C)C)S(=O)(=O)[C@@H]3CC2)nc1 | -23.7%
COCCN1CCC2(COCCN(Cc3ccc4c(c3)OCO4)C2)C1 (centres undefined) | 46.7%
Cc1nc(C)n(CC2CCCN2CC(=O)Nc2c(C)n[nH]c2C)n1 (centres undefined) | 29.305%
